HepG2 tox – kills HepG2 cells in TGF-b inhibitor counter-screen; Potency, µM (series often up to 46.1 µM), for the others: at the highest dose activity change, negative = cytotoxicity, actives largely listed as cytotoxic; HepG2 CAGA-GFP viability, ATP luminescence, 18 h; 0.76% of 410,000 active; further: potency means the concentration at half of the fitted maximal effect
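HepG2 CAGA-GFP cells (1000/well, DMEM with 1% FBS) received compound, then TGF-beta at 500 pg/mL final, and were incubated 18 hours at 37 degrees C. Viability was read by CellTiter-Glo luminescence. Media-only wells were set as complete cell-killing and DMSO as no toxicity.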
IL-1B inflam inh – inhibitors of inflammasome signaling (IL-1 beta secretion). activity change, % at 57.5 µM. 4.7% of 360,000 active. THP-1 LPS/ATP IL-1B secretion, AlphaLISA, 16 h; hits give low values. AID 743279; in the data active means activity change below about -50%; inconclusive means mostly about -30% to -49%; further: on the % scale 0 is the no-effect control and ±100 the full control effect
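Secreted IL-1B measured by AlphaLISA bead assay after 16 h compound exposure of THP-1 cells; compounds (final up to 57.5 uM) added 1 h before LPS (250 ng/mL) and ATP (1.25 mM) stimulation; lower signal means less secretion.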
TGFb SMAD3 inh – blocks TGF-b signaling; HepG2 CAGA-GFP TGF-b/SMAD3 reporter, GFP fluorescence, 18 h; TGF-beta stimulated, 500 pg/mL final; Potency, µM (top dose mostly 46.1 µM), inactives show at the highest dose activity, negative = inhibition, most hits filed as inhibitors; 1.2% of 410,000 active; further: potency means the concentration at half of the fitted maximal effect; on the % scale 0 is the no-effect control and ±100 the full control effect; nearly all actives have a fitted effect of over 65% in size
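Cell-based qHTS in HEPG2 carrying a CAGA-GFP Smad reporter; compounds added before 500 pg/mL final TGF-beta, 18 h incubation at 37 degrees C, GFP fluorescence quantified per cell by imaging cytometry.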
S2 tox – viability counter-screen for ATXN expression inhibitors | S2 cells (HEK-293 line with an ATXN2-luciferase reporter) viability, CellTiter-Fluor protease fluorescence, 24 h | Potency, µM (series often up to 56.7 µM), hits mostly cytotoxic | 0.49% of 400,000 active | AID 651635; further: potency means the concentration at half of the fitted maximal effect; nearly all actives have a fitted effect of over 40% in size
ATXN2 expr inh – inhibitors of ATXN2 expression; AID 1745845; 0.72% of 360,000 active; HEK-293 ATXN2-luciferase reporter, luminescence, 24 h; Potency, µM (highest dose often 57 µM), for inactives: top-dose activity change, negative = inhibition, usual class: inhibitors; further: potency means the concentration at half of the fitted maximal effect; on the % scale 0 is the no-effect control and ±100 the full control effect; nearly all actives have a fitted effect of over 55% in size
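qHTS (up to 57 uM final) was run with 24 h compound exposure of reporter cells at 37 °C. Each well was multiplexed: SteadyGlo luminescence measured ATXN2-luciferase expression after a fluorogenic Gly-Phe-AFC viability readout (25 uM final).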
* = called active by the depositor; ! = not confirmed by another sample. Sampled rows, rich in hits. Any-hit rate of the full collection: about 5.7%. Unless noted, the call rests on the fitted dose curve; in most records, active means well fitted curve in the direction sought with a large enough effect; inconclusive means small, poorly fitted or top-dose-only effect, or another doubt; inactive means no such curve, though single readings can be large; an effect the other way counts as inactive or inconclusive.

For O=C(Nc1nc(-c2ccc(Cl)cc2)cs1)C1CCCO1 (stereo unspecified) the results were HepG2 tox 4.7%, IL-1B inflam inh -69.5*, TGFb SMAD3 inh 6.8%, S2 tox inactive and ATXN2 expr inh 35.3%.
`S=C(SSC(=S)N1CCOCC1)N1CCOCC1` gave HepG2 tox 0.708µM*, IL-1B inflam inh 17.2, TGFb SMAD3 inh 0.562µM*, S2 tox inconclusive and ATXN2 expr inh inconclusive.
Screening COc1ccccc1-c1nc(-c2ccccc2)nc(N2CCN(C)CC2)c1C#N returned HepG2 tox -23.5%, IL-1B inflam inh -52.2*, TGFb SMAD3 inh -16.3%, S2 tox inactive and ATXN2 expr inh 8.9%.
For c1ccc2c(c1)NC1(CCCC1)n1c-2nc2ccccc21 the results were HepG2 tox -22.4%, IL-1B inflam inh -79.3*, TGFb SMAD3 inh -18.4%, S2 tox inactive and ATXN2 expr inh 13.2%.
For CCCCCCSc1cc(-c2nc3ccc(C)cn3c2NCc2ccccc2)ccc1OC the results were HepG2 tox -15.6%, IL-1B inflam inh -50.9*!, TGFb SMAD3 inh inconclusive, S2 tox 20µM* and ATXN2 expr inh -19.0%.
`COc1cc(OC)c2c(c1C(CCN1CCN(c3ccccc3)CC1)c1ccc(N(C)C)cc1)OC(=O)CC2c1ccc(N(C)C)cc1` (stereo unspecified) gave HepG2 tox 6.1% and TGFb SMAD3 inh -25.1%.
`Cc1cccc(N2CCn3c2nc2c3c(=O)n(C/C=C/c3ccccc3)c(=O)n2C)c1` gave HepG2 tox -18.6% and TGFb SMAD3 inh -7.3%.
CCOC(=O)c1sc(NC(=O)Nc2ccccc2)cc1C was read as HepG2 tox -87.3%, IL-1B inflam inh -117.5*, TGFb SMAD3 inh inconclusive, S2 tox inconclusive and ATXN2 expr inh 125.9%.
`Cc1nc(Oc2ccccc2C)c2oc3ccccc3c2n1` gave HepG2 tox -21.2%, TGFb SMAD3 inh 0.7%, S2 tox inconclusive and ATXN2 expr inh -37.8%.
For Cc1ccccc1Cn1c(SCc2ccc(C(=O)NCc3cccs3)cc2)nc2ccncc21 the results were HepG2 tox -24.8%, TGFb SMAD3 inh inconclusive, S2 tox inactive and ATXN2 expr inh -15.0%.
Cc1cccnc1C(NC(=O)C1CCN(Cc2ccc(Cl)cc2)CC1)c1ccccc1 (stereo unspecified) was read as HepG2 tox -17.9%, IL-1B inflam inh inconclusive, TGFb SMAD3 inh 15.6%, S2 tox inactive and ATXN2 expr inh -18.4%.
Screening Cc1cc(N/N=C/c2ccccc2[N+](=O)[O-])nc(-n2nc(C)cc2C)n1 returned HepG2 tox -39.7%, IL-1B inflam inh -97.4*, TGFb SMAD3 inh 2.51µM*, S2 tox inconclusive and ATXN2 expr inh inconclusive.
CCOC(=O)c1c(C)[nH]c(C2=NNC(=Nc3ccccc3)SC2)c1C was read as HepG2 tox -33.6%, IL-1B inflam inh -67.5*, TGFb SMAD3 inh 10µM* and S2 tox inconclusive.
For O=C(C[n+]1ccccc1Cl)c1ccc2ccccc2c1 the results were HepG2 tox -0.1% and TGFb SMAD3 inh -2.8%.
For CC1=C(C(=O)N(C)C)CC(CC(=O)NCCCCc2ccccc2)C(=O)N1CCC1=CCCCC1 (stereo unspecified) the results were HepG2 tox -101.3%, IL-1B inflam inh -10.4, TGFb SMAD3 inh inconclusive, S2 tox inconclusive and ATXN2 expr inh -18.5%.
COc1ccc(CN2CCC3(CCC(CNC(=O)c4ccnn4C)O3)CC2)c(C)c1C (stereo unspecified) was read as S2 tox inactive.
Screening CCOc1cc2c(c3c1C(c1ccccc1)N(S(=O)(=O)c1ccc(C)cc1)C3)C(=O)C=CC2=O (stereo unspecified) returned HepG2 tox 8.91µM*, IL-1B inflam inh -117.8*, TGFb SMAD3 inh inconclusive, S2 tox 6.31µM* and ATXN2 expr inh inconclusive.
`Cn1c(=O)c2sccc2n2c(CCCC(=O)Nc3ccc(Oc4ccccc4)cc3)nnc12` gave HepG2 tox -37.6% and TGFb SMAD3 inh 12.6µM*.
Screening Cc1nc2sccn2c1CN1Cc2ccccc2OC(c2ccccc2F)C1 (stereo unspecified) returned S2 tox inactive.
For Cc1cc(C)cc(NC(=S)NCc2ccc3c(c2)OCO3)c1 the results were HepG2 tox -29.9%, IL-1B inflam inh 8.5, TGFb SMAD3 inh -26.8%, S2 tox inactive and ATXN2 expr inh 0.1%.
Screening CCCCOCCCNC(=O)C[C@@H]1C[C@@]2(C(=O)OCC)CCCC=C2N(Cc2ccc(Cl)cc2Cl)C1=O returned IL-1B inflam inh -78.7*, S2 tox inconclusive and ATXN2 expr inh inconclusive.
Cc1cc2ccc3ccccc3c2cc1CN(C)C was read as HepG2 tox -39.3%, TGFb SMAD3 inh 15.8µM*, S2 tox inactive and ATXN2 expr inh 28.5%.
O=C(Nc1ccc(Cl)cn1)c1cnn2c1NC(=C1CC1)C=C2C(F)F was read as HepG2 tox -4.0% and TGFb SMAD3 inh -0.5%.
Screening COCC(=O)Nc1cc(C(=O)N2CCCOc3c(cccc3OC)C2)c2c(c1)nc(C1CCC1)n2C returned S2 tox inactive.
CN(C)CCCN(C(=O)CCc1ccccc1)c1nc2ccc(Cl)cc2s1 was read as HepG2 tox -104.9%, TGFb SMAD3 inh inconclusive, S2 tox inactive and ATXN2 expr inh inconclusive.
O=C(/C=C/c1ccccc1O)c1ccccc1 was read as HepG2 tox -32.5%, IL-1B inflam inh -53.5*, TGFb SMAD3 inh -6.8%, S2 tox inactive and ATXN2 expr inh 6.4%.
CC(C)N(CCNCC(O)COc1ccc(C(C)(C)c2ccccc2)cc1)C(C)C (stereo unspecified) was read as HepG2 tox -31.1%, IL-1B inflam inh -63.6*, TGFb SMAD3 inh inconclusive, S2 tox inactive and ATXN2 expr inh inconclusive.
`OC(C[n+]1cccc(Br)c1)c1ccccc1` (stereo unspecified) gave HepG2 tox -3.0% and TGFb SMAD3 inh -3.6%.

Screens: PubChem, National Center for Advancing Translational Sciences (NCATS)
